# Results: ChEMBL document CHEMBL1961873, “Compounds: GSK PKIS; Assays: Nanosyn kinase panel” (2012)
# Assays:
# [1] = biological target: Serine/threonine-protein kinase PAK 6 (Homo sapiens) (UniProt Q9NQU5); conditions: at 1 µM;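 further: values are mean percent inhibition of PAK6 kinase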
# [2] = system: Tyrosine-protein kinase ABL1 (Homo sapiens), P00519 [E255K]; conditions: at 0.1 µM
# [3] = system: Tyrosine-protein kinase ABL1 (Homo sapiens), P00519 [E255K]; conditions: at 1 µM
# [4] = system: Tyrosine-protein kinase ABL1 (Homo sapiens), P00519 [H396P]; conditions: at 0.1 µM
# [5] = system: Tyrosine-protein kinase ABL1 (Homo sapiens), P00519 [H396P]; conditions: at 1 µM
# [6] = system: Tyrosine-protein kinase ABL1 (Homo sapiens), P00519 [M351T]; conditions: at 0.1 µM
# [7] = system: Tyrosine-protein kinase ABL1 (Homo sapiens), P00519 [M351T]; conditions: at 1 µM
# [8] = system: Tyrosine-protein kinase ABL1 (Homo sapiens), P00519 [Q252H]; conditions: at 0.1 µM
# [9] = system: Tyrosine-protein kinase ABL1 (Homo sapiens), P00519 [Q252H]; conditions: at 1 µM
# [10] = system: Tyrosine-protein kinase ABL1 (Homo sapiens), P00519 [T315I]; conditions: at 0.1 µM
# [11] = system: Tyrosine-protein kinase ABL1 (Homo sapiens), P00519 [T315I]; conditions: at 1 µM
# [12] = system: Tyrosine-protein kinase ABL1 (Homo sapiens), P00519 [Y253F]; conditions: at 0.1 µM
# [13] = system: Tyrosine-protein kinase ABL1 (Homo sapiens), P00519 [Y253F]; conditions: at 1 µM
# [14] = biological target: Tyrosine-protein kinase ABL1 (Homo sapiens) (UniProt P00519); conditions: at 0.1 µM
# [15] = biological target: Tyrosine-protein kinase ABL1 (Homo sapiens) (UniProt P00519); conditions: at 1 µM
# [16] = biological target: ALK tyrosine kinase receptor (Homo sapiens) (UniProt Q9UM73); conditions: at 0.1 µM
# Sequence of ALK tyrosine kinase receptor (Homo sapiens) (Q9UM73 19-1620 limits assumed): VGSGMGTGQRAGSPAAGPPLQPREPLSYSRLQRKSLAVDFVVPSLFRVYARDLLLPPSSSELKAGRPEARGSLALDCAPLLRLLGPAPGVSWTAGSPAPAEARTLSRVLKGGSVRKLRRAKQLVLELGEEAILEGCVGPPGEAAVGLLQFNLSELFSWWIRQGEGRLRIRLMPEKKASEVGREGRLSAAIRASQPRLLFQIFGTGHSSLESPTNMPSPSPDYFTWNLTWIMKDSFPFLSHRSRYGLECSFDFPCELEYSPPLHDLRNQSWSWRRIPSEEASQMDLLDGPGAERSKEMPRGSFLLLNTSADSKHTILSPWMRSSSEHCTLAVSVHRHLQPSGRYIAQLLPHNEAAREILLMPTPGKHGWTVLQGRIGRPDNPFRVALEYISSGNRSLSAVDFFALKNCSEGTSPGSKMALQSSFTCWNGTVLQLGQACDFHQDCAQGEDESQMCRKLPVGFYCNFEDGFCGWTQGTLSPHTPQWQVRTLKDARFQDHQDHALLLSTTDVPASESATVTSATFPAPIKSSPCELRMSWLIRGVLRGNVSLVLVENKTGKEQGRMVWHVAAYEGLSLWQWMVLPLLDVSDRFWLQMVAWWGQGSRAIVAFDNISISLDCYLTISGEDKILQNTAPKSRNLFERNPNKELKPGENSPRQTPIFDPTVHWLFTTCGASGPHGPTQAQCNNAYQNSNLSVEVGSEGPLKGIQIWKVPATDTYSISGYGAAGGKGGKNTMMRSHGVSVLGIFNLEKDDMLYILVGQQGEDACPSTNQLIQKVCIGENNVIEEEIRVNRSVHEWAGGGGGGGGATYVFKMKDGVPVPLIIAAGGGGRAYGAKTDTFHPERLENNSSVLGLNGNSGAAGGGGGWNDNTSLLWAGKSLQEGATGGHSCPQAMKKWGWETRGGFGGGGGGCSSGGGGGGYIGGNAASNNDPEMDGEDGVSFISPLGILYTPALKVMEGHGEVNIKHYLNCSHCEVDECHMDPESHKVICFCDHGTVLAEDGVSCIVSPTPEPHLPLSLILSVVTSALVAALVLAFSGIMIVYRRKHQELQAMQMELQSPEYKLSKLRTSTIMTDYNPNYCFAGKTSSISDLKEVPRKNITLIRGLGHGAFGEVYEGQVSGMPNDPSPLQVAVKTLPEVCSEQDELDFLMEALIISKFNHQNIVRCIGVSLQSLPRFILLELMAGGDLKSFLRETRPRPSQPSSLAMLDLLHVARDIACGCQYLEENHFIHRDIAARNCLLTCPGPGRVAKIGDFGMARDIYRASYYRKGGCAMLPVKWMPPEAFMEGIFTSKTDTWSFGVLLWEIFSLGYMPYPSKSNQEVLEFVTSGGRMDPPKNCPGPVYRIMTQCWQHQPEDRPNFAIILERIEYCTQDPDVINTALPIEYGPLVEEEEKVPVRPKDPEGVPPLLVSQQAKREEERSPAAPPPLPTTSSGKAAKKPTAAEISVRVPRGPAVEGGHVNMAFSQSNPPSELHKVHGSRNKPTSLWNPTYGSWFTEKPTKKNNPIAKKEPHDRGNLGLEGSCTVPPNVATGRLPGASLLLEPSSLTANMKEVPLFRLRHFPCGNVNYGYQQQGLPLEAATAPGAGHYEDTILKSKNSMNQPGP
# [17] = biological target: ALK tyrosine kinase receptor (Homo sapiens) (UniProt Q9UM73); conditions: at 1 µM
# [18] = biological target: Tyrosine-protein kinase ABL2 (Homo sapiens) (UniProt P42684); conditions: at 0.1 µM
# Sequence of Tyrosine-protein kinase ABL2 (Homo sapiens) (P42684 whole entry): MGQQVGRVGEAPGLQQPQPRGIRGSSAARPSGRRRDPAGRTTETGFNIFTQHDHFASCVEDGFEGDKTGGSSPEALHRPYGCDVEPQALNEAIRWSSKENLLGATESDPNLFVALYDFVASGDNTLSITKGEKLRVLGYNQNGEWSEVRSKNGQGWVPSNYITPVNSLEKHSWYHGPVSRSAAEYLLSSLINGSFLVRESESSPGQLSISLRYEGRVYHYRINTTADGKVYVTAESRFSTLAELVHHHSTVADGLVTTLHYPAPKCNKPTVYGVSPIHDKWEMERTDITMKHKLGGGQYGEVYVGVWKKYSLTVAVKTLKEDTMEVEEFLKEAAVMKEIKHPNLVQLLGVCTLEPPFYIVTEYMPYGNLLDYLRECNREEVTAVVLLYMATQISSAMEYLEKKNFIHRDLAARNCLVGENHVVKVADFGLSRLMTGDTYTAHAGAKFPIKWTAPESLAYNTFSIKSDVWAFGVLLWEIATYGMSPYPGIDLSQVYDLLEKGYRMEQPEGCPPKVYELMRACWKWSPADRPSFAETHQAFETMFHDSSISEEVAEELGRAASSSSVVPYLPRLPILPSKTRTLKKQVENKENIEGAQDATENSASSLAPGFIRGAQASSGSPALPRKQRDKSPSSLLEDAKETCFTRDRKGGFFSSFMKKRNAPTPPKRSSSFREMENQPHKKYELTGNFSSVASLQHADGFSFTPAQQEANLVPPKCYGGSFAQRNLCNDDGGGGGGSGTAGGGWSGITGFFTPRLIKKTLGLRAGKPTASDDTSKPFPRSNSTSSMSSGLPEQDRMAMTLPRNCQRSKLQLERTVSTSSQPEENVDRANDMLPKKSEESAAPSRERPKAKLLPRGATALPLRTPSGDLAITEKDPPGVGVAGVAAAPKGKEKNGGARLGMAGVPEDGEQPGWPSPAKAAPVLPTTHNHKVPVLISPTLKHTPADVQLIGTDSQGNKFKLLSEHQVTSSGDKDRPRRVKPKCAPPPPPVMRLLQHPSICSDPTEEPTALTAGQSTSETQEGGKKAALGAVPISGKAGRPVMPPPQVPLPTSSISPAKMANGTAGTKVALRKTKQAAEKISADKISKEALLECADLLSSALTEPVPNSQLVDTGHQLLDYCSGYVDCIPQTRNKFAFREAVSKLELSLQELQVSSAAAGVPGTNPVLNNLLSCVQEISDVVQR
# [19] = biological target: Tyrosine-protein kinase ABL2 (Homo sapiens) (UniProt P42684); conditions: at 1 µM
# [20] = biological target: Tyrosine-protein kinase receptor UFO (Homo sapiens) (UniProt P30530); conditions: at 0.1 µM;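 further: values are mean percent inhibition of AXL from the GSK PKIS screen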
# Sequence of Tyrosine-protein kinase receptor UFO (Homo sapiens) (P30530 whole entry): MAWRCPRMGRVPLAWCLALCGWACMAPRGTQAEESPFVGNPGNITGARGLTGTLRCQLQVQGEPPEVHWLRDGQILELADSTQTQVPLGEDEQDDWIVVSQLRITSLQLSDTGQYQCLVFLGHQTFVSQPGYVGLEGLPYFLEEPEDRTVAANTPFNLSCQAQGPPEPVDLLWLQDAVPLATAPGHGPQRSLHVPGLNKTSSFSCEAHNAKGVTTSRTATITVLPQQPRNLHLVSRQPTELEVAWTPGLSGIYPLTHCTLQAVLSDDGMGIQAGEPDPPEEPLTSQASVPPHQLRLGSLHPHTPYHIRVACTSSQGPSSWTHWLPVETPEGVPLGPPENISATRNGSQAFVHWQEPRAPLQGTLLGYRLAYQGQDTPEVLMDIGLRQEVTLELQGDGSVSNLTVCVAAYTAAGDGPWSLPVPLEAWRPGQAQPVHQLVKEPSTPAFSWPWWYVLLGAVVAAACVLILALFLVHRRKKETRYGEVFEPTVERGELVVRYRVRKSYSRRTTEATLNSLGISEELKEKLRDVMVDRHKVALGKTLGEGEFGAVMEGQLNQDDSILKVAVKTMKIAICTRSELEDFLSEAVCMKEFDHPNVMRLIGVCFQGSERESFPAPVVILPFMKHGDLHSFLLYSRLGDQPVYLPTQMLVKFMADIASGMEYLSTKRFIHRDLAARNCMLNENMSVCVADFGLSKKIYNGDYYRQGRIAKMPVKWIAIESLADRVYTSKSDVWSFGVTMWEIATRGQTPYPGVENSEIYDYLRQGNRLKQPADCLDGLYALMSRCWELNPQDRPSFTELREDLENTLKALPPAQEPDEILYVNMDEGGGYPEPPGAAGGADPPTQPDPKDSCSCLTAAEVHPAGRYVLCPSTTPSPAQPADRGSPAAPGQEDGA
# Sequence of Serine/threonine-protein kinase PAK 6 (Homo sapiens) (Q9NQU5 whole entry, looked up): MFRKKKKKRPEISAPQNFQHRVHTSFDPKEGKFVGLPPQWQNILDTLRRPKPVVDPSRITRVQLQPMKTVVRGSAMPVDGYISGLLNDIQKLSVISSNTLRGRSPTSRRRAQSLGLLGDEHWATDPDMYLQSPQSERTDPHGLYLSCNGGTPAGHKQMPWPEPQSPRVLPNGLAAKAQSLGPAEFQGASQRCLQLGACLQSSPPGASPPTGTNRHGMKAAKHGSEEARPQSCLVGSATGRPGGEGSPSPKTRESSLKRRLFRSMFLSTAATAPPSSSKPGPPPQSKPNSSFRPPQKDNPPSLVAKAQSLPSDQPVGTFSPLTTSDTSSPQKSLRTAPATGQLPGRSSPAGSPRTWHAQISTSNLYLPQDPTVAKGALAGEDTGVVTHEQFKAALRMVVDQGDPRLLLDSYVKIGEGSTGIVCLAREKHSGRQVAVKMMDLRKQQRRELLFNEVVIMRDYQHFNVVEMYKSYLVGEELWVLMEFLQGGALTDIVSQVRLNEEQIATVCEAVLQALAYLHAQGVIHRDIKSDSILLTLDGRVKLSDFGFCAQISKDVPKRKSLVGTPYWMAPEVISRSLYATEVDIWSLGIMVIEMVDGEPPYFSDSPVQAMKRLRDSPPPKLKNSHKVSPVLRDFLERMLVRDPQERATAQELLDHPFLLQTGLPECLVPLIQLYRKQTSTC
SMILES,inhibition [1],inhibition [2],inhibition [3],inhibition [4],inhibition [5],inhibition [6],inhibition [7],inhibition [8],inhibition [9],inhibition [10],inhibition [11],inhibition [12],inhibition [13],inhibition [14],inhibition [15],inhibition [16],inhibition [17],inhibition [18],inhibition [19],inhibition [20]
CC(=O)Nc1cccc(C#Cc2cncnc2Nc2ccc(OCc3cccc(F)c3)c(Cl)c2)c1,-5.42%,-0.36%,1.79%,2.77%,1.25%,1.83%,2.92%,2.53%,2.16%,1.92%,1.79%,0.83%,3.28%,4.43%,8.55%,1.96%,6.45%,2.39%,5.22%,1.64%
CCc1nn2ncccc2c1-c1ccnc(NC2CC2)n1,-4.39%,0.71%,4.01%,3.05%,6.43%,1.9%,4.54%,2.92%,7.3%,0.33%,1.06%,1.02%,4.43%,5.52%,6.81%,1.99%,5.07%,2.35%,5.86%,-2.55%
COC(=O)c1sc(-n2cnc3cc(OC)c(OC)cc32)cc1OCc1ccccc1C(F)(F)F,0.71%,6.91%,22.7%,5.82%,18.2%,4.03%,16.2%,6.05%,18.9%,2.67%,4.91%,6.46%,21.6%,3.86%,12.3%,3.59%,12.4%,3.44%,5.92%,-8.88%
Cc1ccc(O)cc1Nc1ccnc2cc(-c3ccccn3)ccc12,4.08%,93.5%,96.2%,94.7%,97.2%,93.6%,97.9%,94%,98%,10.1%,50.7%,95.5%,98.2%,84.3%,89.4%,5.32%,34.1%,74.3%,95.7%,-5.44%
c1ccc(COc2ccc(Nc3ncnc4ccc(-c5ccco5)cc34)cc2)cc1,1.25%,-0.69%,0.29%,0.16%,0.64%,0.39%,2.41%,0.54%,0.07%,1.64%,1.49%,0.09%,0.37%,2.97%,1%,1.38%,2.45%,2.41%,4.34%,0.76%
CN(C)CCOc1ccc(-c2nc(-c3ccncc3)c(-c3ccc4c(c3)CC/C4=N\O)[nH]2)cc1,9.98%,4.28%,17.5%,8.42%,34.1%,6.36%,30.4%,10.1%,45.1%,8.51%,41.9%,10.2%,40.1%,6.41%,40.7%,2.17%,8.67%,4.57%,19.4%,-2.86%
CS(=O)(=O)CCNCc1ccc(-c2ccc3ncnc(Nc4ccc(OCc5ccccc5)c(C(F)(F)F)c4)c3c2)o1,-6.97%,3.5%,2.71%,4.04%,4.48%,0.91%,0.91%,2.84%,2.08%,2.59%,2.46%,4.02%,3.49%,5.33%,5.35%,4.27%,4.07%,4.59%,4.76%,-6%
CCOc1ccc2c(-c3ccnc(Nc4cccc(C(F)(F)F)c4)n3)cnn2n1,-3.51%,2.13%,4.02%,2.46%,4.74%,0.25%,1.69%,2.99%,3.05%,-0.14%,2.2%,2.21%,3.23%,3.73%,7.89%,2.18%,3.1%,2.04%,8.28%,-3.01%
COc1cc2c(cc1Nc1nc(Nc3ccsc3C(N)=O)c3cc[nH]c3n1)N(C(=O)CN(C)C)CCC2(C)C,3.1%,0.79%,4.14%,4.5%,2.9%,2.15%,1.57%,4.15%,2.78%,3.19%,3.95%,3.45%,4.27%,2.57%,6.2%,95.7%,78.5%,2.86%,4.17%,47.4%
Nc1nc(-c2ccc(F)cc2)c(-c2ccc3ncccc3n2)s1,-1.32%,6.26%,16.1%,6.76%,24.2%,2.61%,20.2%,6.38%,25.9%,5.1%,6.49%,9.13%,26.9%,9.42%,27.8%,3.27%,5.68%,6.71%,20.1%,-5.15%
Clc1ccc(-c2nn3ncccc3c2-c2ccnc(Nc3ccccc3)n2)cc1,1.5%,2.58%,8.98%,4.63%,20.5%,10.4%,45.8%,5.9%,36.2%,6.6%,30.7%,7.15%,24.5%,3.9%,27.6%,2.8%,2.67%,3.8%,18.2%,-0.26%
